Results filed as inconclusive are left out. Active and inactive are the calls of the source. Calls come from the whole dose curve; as a rule, active = well fitted curve in the direction sought with a large enough effect; inconclusive = small, poorly fitted or top-dose-only effect, or another doubt; inactive = no such curve, though single readings can be large; an effect the other way counts as inactive or inconclusive.

The nature of test [1]: OV-KATE Cancer Cell Toxicity qHTS against the NCATS CANVASS Library (AID 1347345). Note: potency is the fitted concentration of half-maximal effect. The essentials:
(§1)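 Toxicity is measured over 72 h of compound exposure at 37 degrees C under 5% CO2. Each well holds 1000 cells, pre-incubated for 4 hours before dosing across an 11-point range. CellTiter-Glo luminescence gives viability.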
Background: qHTS replaces the single test concentration by a dilution series.

Test [2] can be described thus: HPAF-II Cancer Cell Toxicity qHTS against the NCATS CANVASS Library (AID 1347346). Note: nearly all actives have a fitted effect of over 55% in size. Note: potency is the fitted concentration of half-maximal effect. The method in brief: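 Luminescence from CellTiter-Glo, added after 72 h compound exposure and a 15 min room-temperature incubation, served as the viability readout. HPAF-II cells (1000/well) received an 11-point concentration series.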
A short description of test [3]: OV-SAHO Cancer Cell Toxicity qHTS against the NCATS CANVASS Library (AID 1347348). Note: nearly all actives have a fitted effect of over 55% in size. Note: potency is the fitted concentration of half-maximal effect. The essentials:
as §1

Test [4] in a line: U-118MG Cancer Cell Toxicity qHTS against the NCATS CANVASS Library (AID 1347351). The essentials: as §1
Test [5] is described as follows: HPAF-II 24hr Apoptosis Induction qHTS against the NCATS CANVASS Library (AID 1347356). The method in brief:
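Luminescent caspase-3/7 signal (DEVD substrate, Caspase-Glo) served as read-out, taken 15 min after reagent addition to HPAF-II cells exposed 24 h to compounds.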

Test [6] can be described thus: HPAF-II 12hr Apoptosis Induction qHTS against the NCATS CANVASS Library (AID 1347358). The essentials: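 500 HPAF-II cells/well; cmpds 11-pt; 12 hr, 37 degrees C/5% CO2; Caspase-Glo 3/7 added, 15 min RT dark; luminescence read. Doxorubicin titration as control.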
Test [7] in a line: HEK293 24hr Apoptosis Induction qHTS against the NCATS CANVASS Library (AID 1347359). The essentials: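 Caspase-3/7 activation measured as luminescence from the DEVD-based Caspase-Glo reagent, 15 min at room temperature, following 24-hour compound treatment of HEK293 cells.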
Test [8] is described as follows: HPAF-II 18hr Apoptosis Induction qHTS against the NCATS CANVASS Library (AID 1347360). The method in brief: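 Luminescent DEVD-substrate signal, proportional to caspase activity, is measured in HPAF-II cells after 18-hour treatment across a concentration series; doxorubicin serves as control.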
Test [9] has as its target Luciferin 4-monooxygenase (Photinus pyralis) (UniProt P08659). The test can be described thus: Firefly luciferase counterscreen qHTS: Assay Interference Panel against the NCATS CANVASS Library (AID 1347363). Note: series mostly up to about 57 µM. The essentials: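 Luminescence inhibition readout: compounds (11-point qHTS) sat 15 min at room temperature with substrate mix (0.013 mM luciferin and ATP), then firefly luciferase was added and signal read 5 min later.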
On the technique in general: A counterscreen serves to expose hits that act by an unwanted route or on another target.

Test [10] is described as follows: qHTS for ATAD5 Agonist screened against the NCATS CANVASS Library (AID 1347367).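 Note: luciferase reporter driven by ATAD5 which rises upon DNA damage.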 The method in brief:
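Genotoxicity was scored as increased ATAD5-luciferase luminescence in HEK293T after 16hr of exposure, with cell viability measured by fluorescence beforehand in the same well.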

Test [11] is described as follows: MCF7 Cancer Cell Toxicity qHTS against the NCATS CANVASS Library (AID 1347369). Note: potency is the fitted concentration of half-maximal effect. The essentials: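 This 72 hr qHTS scored MCF7 viability by CellTiterGlo luminescence, with 500 cells/well; bortezomib titration ran as control.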
A short description of test [12]: J3T Cancer Cell Toxicity qHTS against the NCATS CANVASS Library (AID 1347371). Note: potency is the fitted concentration of half-maximal effect. The method in brief:
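Cells plated at 500 per well, compounds pin-transferred, plates incubated 72 hr at 37C, then CellTiterGlo added and luminescence read to measure ATP content.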

Test [13] addresses Nuclear receptor subfamily 1 group I member 3 (Homo sapiens) (UniProt Q14994). The test can be described thus: qHTS for Constitutive Androstane Receptor (CAR) Agonist screened against the NCATS CANVASS Library (AID 1347373).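 Note: every well also contained 1.5 µM PK11195 alongside the test compound.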 The essentials: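 HepG2-hCAR-CYP2B6 cells, 2500/well, attached 4hr; cpd + PK11195 1.5uM final; 24hr 37C 5% CO2. CellTiter-Fluor viability read, then ONE-Glo luminescence for CAR activation.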

Test [14] is described as follows: 10-beta competent E. coli microbial cell viability qHTS against the NCATS CANVASS Library (AID 1347376). Note: series mostly up to about 46 µM. The method in brief:
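E. coli 10-beta, 0.2 OD; cpds 11-pt; o/n 37C, 5% CO2; BacTiter-Glo 20 min RT; luminescence (ATP) = viable cells. Daunomycin ctrl.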

A short description of test [15]: qHTS for H2AX Agonists against the NCATS CANVASS Library (AID 1347378).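 Note: phospho-H2AX S139 level in CHO-K1 lysates by TR-FRET emission ratio.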 The method in brief:
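Signal is the 665/620 nm emission ratio from europium cryptate and d2 antibody pair, rising with S139-phosphorylated H2AX. CHO-K1 cells saw test agents for 3 hr at 37C; detection ran 24 hr at room temperature.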

A short description of test [16]: Cytotoxicity qHTS for assessment of Hepg2 cells membrane integrity screened against the NCATS CANVASS Library (AID 1347387). The method in brief:
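qHTS, 11-pt conc. series, 0.59 nM - 46 uM final; HepG2 2000 cells/well, overnight attachment; 5 hr compound exposure 37C/5% CO2; CytoTox-ONE, 10 min RT; fluorescence ex560/em590 = LDH from damaged membranes.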

The nature of test [17]: Vero-766 cells viability qHTS against the NCATS CANVASS Library: Counterscreen for Zika virus inhibition assay (AID 1347394). Note: series mostly up to about 46 µM; nearly all actives have a fitted effect of over 60% in size. The method in brief:
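Counterscreen for toxicity: Vero 766 cells exposed 72 h to an 11-point compound series, viability by CellTiter-Glo.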

The nature of test [18]: qHTS for ATAD5 Antagonist screened against the NCATS CANVASS Library (AID 1347370). Note: nearly all actives have a fitted effect of over 65% in size. Note: potency is the fitted concentration of half-maximal effect. The method in brief: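 HEK293T cells with stably integrated ATAD5-luciferase reporter, 2000/well, 5 h attachment; compounds plus 10 µM 5-fluorouridine, 16 h at 37 °C. Luciferase luminescence read, with CellTiter-Fluor viability read first.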
The nature of test [19]: qHTS for Inflammasome Signaling Inhibitors: IL-1-beta AlphaLISA screen against the NCATS CANVASS Library (AID 1347379).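 Note: human THP-1 cells primed with LPS then triggered with ATP; secreted IL-1B measured as AlphaLISA emission at 615 nm; potency is the fitted concentration of half-maximal effect.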 The essentials:
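THP-1 cells pretreated 1 hr with compound (up to 57.5 uM final), then stimulated with LPS (250 ng/mL final) and ATP (1.25 mM final). Secreted IL-1B measured by AlphaLISA after 16 hr; glyburide as positive control.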

Test [20] is described as follows: Viability qHTS for inhibitors of the SERCaMP assay screened against the NCATS CANVASS Library (AID 1347400). Note: nearly all actives have a fitted effect of over 70% in size. Note: potency is the fitted concentration of half-maximal effect. The method in brief:
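SH-SY5Y SERCaMP MJH297 cells, 1000/well; 4 h settle, 37C/5% CO2; pin-transferred cpds; 48 h; CellTiter-Glo lum. Pos ctrl bortezomib 0.0001 - 4.6 uM.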

Chain of Luciferin 4-monooxygenase (Photinus pyralis) (P08659 whole entry, looked up): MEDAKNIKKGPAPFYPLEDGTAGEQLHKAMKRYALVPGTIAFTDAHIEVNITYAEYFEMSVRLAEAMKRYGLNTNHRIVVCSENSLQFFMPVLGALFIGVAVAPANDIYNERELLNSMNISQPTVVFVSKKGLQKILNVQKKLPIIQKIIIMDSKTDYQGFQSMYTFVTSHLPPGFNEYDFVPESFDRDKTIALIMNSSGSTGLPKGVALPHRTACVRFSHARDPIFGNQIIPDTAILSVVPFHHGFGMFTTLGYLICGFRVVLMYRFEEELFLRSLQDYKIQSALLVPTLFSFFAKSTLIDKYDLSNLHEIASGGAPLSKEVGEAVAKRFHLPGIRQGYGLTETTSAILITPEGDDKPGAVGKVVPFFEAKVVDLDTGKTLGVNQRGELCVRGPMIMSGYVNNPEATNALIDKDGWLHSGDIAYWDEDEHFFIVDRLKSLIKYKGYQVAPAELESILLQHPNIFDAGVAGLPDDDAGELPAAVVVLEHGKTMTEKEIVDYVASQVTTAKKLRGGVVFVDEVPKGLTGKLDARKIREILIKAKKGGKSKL
Chain of Nuclear receptor subfamily 1 group I member 3 (Homo sapiens) (Q14994 whole entry, looked up): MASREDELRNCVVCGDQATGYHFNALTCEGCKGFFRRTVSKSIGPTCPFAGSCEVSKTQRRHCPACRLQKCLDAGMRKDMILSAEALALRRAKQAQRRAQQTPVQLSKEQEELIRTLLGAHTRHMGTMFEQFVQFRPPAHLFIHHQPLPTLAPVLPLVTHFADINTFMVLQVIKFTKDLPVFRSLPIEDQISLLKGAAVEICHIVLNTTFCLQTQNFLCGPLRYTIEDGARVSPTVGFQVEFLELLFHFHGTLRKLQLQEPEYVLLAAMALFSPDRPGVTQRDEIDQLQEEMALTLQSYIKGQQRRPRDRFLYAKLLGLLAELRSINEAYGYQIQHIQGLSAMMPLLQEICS

As to `CN1CCc2cc3c(c4c2[C@H]1[C@@H](O)c1ccccc1-4)OCO3`, the Potency result in [1], in [3], in test [4], in test [6], in test [7] and in [8] was “inactive” throughout. The Potency entry in test [9], in [10], in test [12], in [15] and in test [17] was “inactive” throughout. In addition, the values for the Potency in [2] and in test [11] were 13.3 µM (active) and 26.2 µM (active), respectively. For the same compound, the result in [5], in test [13], in [14] and in test [16] was inactive.

For the compound `C/C(=C\[C@H](C)C(=O)CCCC1CC(=O)NC(=O)C1)[C@@H]1OC(=O)/C=C/CC/C=C/C[C@@H](O)[C@@H]1C`, the Potency was 2.11 µM (active) in test [1]; 1.49 µM (active) in test [2]; 2.98 µM (active) in [3]; 2.34 µM (active) in test [18]; 2.64 µM (active) in test [12]; 9.68 µM (active) in test [19]. Besides, the Potency in [20] is 5.38 µM (active). The compound was classed as inactive in test [5], in [13], in [14] and in test [16]. Besides, the Potency result in [6], in test [7], in [8], in test [9], in test [10] and in test [11] was “inactive” in each case. Further, the Potency result in [17] was “inactive”.

`Oc1ccc([C@H]2Oc3ccc(/C=C/c4cc(O)cc(O)c4)cc3C2c2cc(O)cc(O)c2)cc1` (stereo partly drawn): the Potency entry in test [1], in [2], in [3], in [4], in [6] and in test [7] was “inactive” each time. Further, the Potency entry in test [8], in test [9], in test [10], in test [11], in [18] and in test [12] was “inactive” in each case. The Potency result in test [15] and in [20] was “inactive” in each case. Also, the compound was classed as inactive in test [5], in test [13], in test [14] and in test [16].

As to `CO[C@H]1/C=C/CC[C@@H](S[C@@H]2O[C@H](CO)[C@@H](O)[C@H](O)[C@H]2O)CC(=O)O[C@@H](/C(C)=C/[C@H](C)C(=O)CCCC2CC(=O)NC(=O)C2)[C@@H](C)[C@@H]1O`, the Potency in [1] was 3.75 µM (active); in test [2] it was 8.41 µM (active); in [3], 3.75 µM (active); in test [18] it was 4.17 µM (active); in [19] it was 30.6 µM (active); in test [20], 12 µM (active). The result in [5], in [14] and in test [16] was inactive. Besides, the Potency result in test [6], in [7], in [8], in test [9], in test [10] and in [17] was “inactive” each time.

Values taken from PubChem BioAssay (NCATS).
